Measured values: PubChem BioAssay (NCI)
This is part of a sample that, as a whole, favours compounds with a hit. Of some 79,000 tested, about 15% had one in any assay. Unmarked numbers belong to inactive results. Calls of active or inactive are those of the source. No stated cut-off is given here; in the data, active means growth inhibition above about 70%; inactive means the rest.

What was measured:
[1] = NCI Yeast Anticancer Drug Screen. Data for the rad50 strain (AID 155);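 further: 0% = growth of vehicle-only cultures of the same strain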; conditions: S. cerevisiae rad50 strain growth inhibition, stronger effect = higher value
Method in brief: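 Vehicle-treated cultures provide the reference for the growth inhibition reported for compound-exposed, repair-deficient yeast.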

[2] = NCI Yeast Anticancer Drug Screen. Data for the mec2-1 strain (AID 157); conditions: S. cerevisiae mec2-1 strain, stronger effect = higher value
Method in brief: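 Using mec2-1 yeast: add compound, measure growth, express inhibition versus vehicle-treated cultures.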

[3] = NCI Yeast Anticancer Drug Screen. Data for the sgs1 mgt1 strain (AID 161);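 further: 0% = growth of cultures given vehicle only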; conditions: S. cerevisiae sgs1 mgt1 strain, stronger effect = higher value
Method in brief: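 This yeast growth screen uses a strain with defined DNA-repair lesions; compound-treated growth is compared with vehicle-treated growth.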

[4] = NCI Yeast Anticancer Drug Screen. Data for the cln2 rad14 strain (AID 165);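 further: 0% = growth equal to vehicle treated cultures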; conditions: S. cerevisiae cln2 rad14 strain, stronger effect = higher value
Method in brief: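 Yeast strain cln2 rad14, bearing defects in cell cycle control and DNA repair, serves as the test system; values reflect growth inhibition compared with vehicle.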

[5] = NCI Yeast Anticancer Drug Screen. Data for the bub3 strain (AID 167); conditions: S. cerevisiae bub3 mutant strain, stronger effect = higher value
Method in brief: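 Mutant yeast screening strain plus compound; vehicle-treated cultures serve as the 0% inhibition reference.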

[6] = NCI Yeast Anticancer Drug Screen. Data for the mlh1 rad18 strain (AID 175); conditions: S. cerevisiae mlh1 rad18 strain growth inhibition, stronger effect = higher value
Method in brief: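 Steps: expose repair-defective yeast to compound; measure growth; express inhibition against vehicle-treated controls.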

[7] = at 5.0 µM (retest, dose inferred, filed as 0.5)
[8] = at 50.0 µM (retest, dose inferred, filed as 5.0)

For `CCCCCCCCCCNC(=O)CI`, the growth inhibition [1, 7] was 20%, the growth inhibition [1, 8] was 98% (active) and the growth inhibition [2, 7] was 7%. The growth inhibition [2, 8] was 99% (active), the growth inhibition [3, 7] was 24% and the growth inhibition [3, 8] was 99% (active). The growth inhibition [4, 7] was 10%, the growth inhibition [4, 8] was 42% and the growth inhibition [5, 7] was 14%. For the same compound, the growth inhibition [5, 8] was 100% (active), the growth inhibition [6, 7] was 8% and the growth inhibition [6, 8] was 98% (active).
With `CCCCOC(=O)/C=C\C(=O)NC(N)=O` the growth inhibition [1, 7] was 4%, the growth inhibition [1, 8] was 9% and the growth inhibition [2, 7] was -1%. It also gave a growth inhibition [2, 8] of 7%, a growth inhibition [3, 7] of 5% and a growth inhibition [3, 8] of 18%. For the same compound, the growth inhibition [4, 7] was -3%, the growth inhibition [4, 8] was 1% and the growth inhibition [5, 7] was 0%. The growth inhibition [5, 8] was 6%, the growth inhibition [6, 7] was -21% and the growth inhibition [6, 8] was 18%.
In the case of `Oc1cc(Cl)cc2cccnc12`, the growth inhibition ([1]; at 50.0 µM unless noted) is reported as 87.8% (active), the growth inhibition ([2]; at 50.0 µM unless noted) is reported as 91.5% (active) and the growth inhibition ([3]; at 50.0 µM unless noted) is reported as 88.8% (active). For the same compound, the growth inhibition ([4]; at 50.0 µM unless noted) was 91.6% (active) and the growth inhibition ([5]; at 50.0 µM unless noted) was 90% (active).
In the case of `CC(CC=O)CC=O`, the growth inhibition [1, 7] is reported as 15%, the growth inhibition [1, 8] is reported as 82% (active) and the growth inhibition [2, 7] is reported as 3%. For the same compound, the growth inhibition [2, 8] was 32%, the growth inhibition [3, 7] was 18% and the growth inhibition [3, 8] was 78% (active). It also gave a growth inhibition [4, 7] of 3%, a growth inhibition [4, 8] of 31% and a growth inhibition [5, 7] of -5%. For the same compound, the growth inhibition [5, 8] was -7%, the growth inhibition [6, 7] was 16% and the growth inhibition [6, 8] was 79% (active).
With `C/C(N=NC(=S)N1CC2CCC(CC2)C1)=C1\C=CC=CN1O` the growth inhibition ([1]; at 50.0 µM unless noted) was 80.3% (active), the growth inhibition ([2]; at 50.0 µM unless noted) was 85.7% (active) and the growth inhibition ([3]; at 50.0 µM unless noted) was 82.2% (active). The growth inhibition ([4]; at 50.0 µM unless noted) was 69.5% and the growth inhibition ([5]; at 50.0 µM unless noted) was 78% (active).
For `CC[N+](CC)(CC)Cc1cn(S(=O)(=O)c2ccccc2)c2ccccc12`, the growth inhibition ([1]; at 50.0 µM unless noted) was 4.3%, the growth inhibition ([2]; at 50.0 µM unless noted) was -0.7% and the growth inhibition ([3]; at 50.0 µM unless noted) was -0.95%. For the same compound, the growth inhibition ([4]; at 50.0 µM unless noted) was -64.7%, the growth inhibition ([5]; at 50.0 µM unless noted) was -0.7% and the growth inhibition ([6]; at 50.0 µM unless noted) was 5.95%.
For `O=C(NCCCN1CCN(CCCNC(=O)Nc2ccc(N=Nc3ccccc3)cc2)CC1)Nc1ccc(N=Nc2ccccc2)cc1`, the growth inhibition ([1]; at 50.0 µM unless noted) was -0.95%, the growth inhibition ([2]; at 50.0 µM unless noted) was 16.3% and the growth inhibition ([3]; at 50.0 µM unless noted) was 0.65%. It also gave a growth inhibition ([4]; at 50.0 µM unless noted) of -3.3%, a growth inhibition ([5]; at 50.0 µM unless noted) of -1.8% and a growth inhibition ([6]; at 50.0 µM unless noted) of 14.6%.
`C=C(C)c1ccc(C(C)C)cc1` gave a growth inhibition ([1]; at 50.0 µM unless noted) of -38.5%, a growth inhibition ([2]; at 50.0 µM unless noted) of -40.1% and a growth inhibition ([3]; at 50.0 µM unless noted) of -24.6%. The growth inhibition ([4]; at 50.0 µM unless noted) was 4.55%, the growth inhibition ([5]; at 50.0 µM unless noted) was -13.6% and the growth inhibition ([6]; at 50.0 µM unless noted) was -3.25%.
For `c1ccc(OC2=NC3=S(S2)SC(Oc2ccccc2)=N3)cc1`, the growth inhibition ([1]; at 50.0 µM unless noted) was 43.2%, the growth inhibition ([2]; at 50.0 µM unless noted) was -4.15% and the growth inhibition ([3]; at 50.0 µM unless noted) was 56.7%. It also gave a growth inhibition ([4]; at 50.0 µM unless noted) of 10.6%, a growth inhibition ([5]; at 50.0 µM unless noted) of 12.5% and a growth inhibition ([6]; at 50.0 µM unless noted) of -3.35%.
`NC(=S)Nc1nnc(-c2ccc(-c3nnc(NC(N)=S)o3)cc2)o1` showed a growth inhibition ([1]; at 50.0 µM unless noted) of 18.4%, a growth inhibition ([2]; at 50.0 µM unless noted) of 6.65% and a growth inhibition ([3]; at 50.0 µM unless noted) of -21.2%. The growth inhibition ([4]; at 50.0 µM unless noted) was 5.35%, the growth inhibition ([5]; at 50.0 µM unless noted) was 2.05% and the growth inhibition ([6]; at 50.0 µM unless noted) was -8.05%.
Compound `COc1ccc(C(c2ccc(OC)cc2)N2C(=O)CCC2C(=O)O)cc1` (stereo unspecified) has a growth inhibition ([1]; at 50.0 µM unless noted) of -28.6%, a growth inhibition ([2]; at 50.0 µM unless noted) of 21.2% and a growth inhibition ([3]; at 50.0 µM unless noted) of -48.8%. The growth inhibition ([4]; at 50.0 µM unless noted) was 17.1%, the growth inhibition ([5]; at 50.0 µM unless noted) was -1% and the growth inhibition ([6]; at 50.0 µM unless noted) was -12.6%.
Compound `CCCCCCCCCCCCCCCCCC(O)CCCCCCCCCCCCCCCCC` has a growth inhibition ([1]; at 50.0 µM unless noted) of -16.9%, a growth inhibition ([2]; at 50.0 µM unless noted) of -8.45% and a growth inhibition ([3]; at 50.0 µM unless noted) of -7.75%. The growth inhibition ([4]; at 50.0 µM unless noted) was -47.2%, the growth inhibition ([5]; at 50.0 µM unless noted) was 2.4% and the growth inhibition ([6]; at 50.0 µM unless noted) was -8.25%.
With `CN(C)C(=O)OC(Cn1cncn1)(Cn1cncn1)c1ccc(Cl)cc1Cl` the growth inhibition ([1]; at 50.0 µM unless noted) was -29.8%, the growth inhibition ([2]; at 50.0 µM unless noted) was 13% and the growth inhibition ([3]; at 50.0 µM unless noted) was 7.5%. It also gave a growth inhibition ([4]; at 50.0 µM unless noted) of -10.8%, a growth inhibition ([5]; at 50.0 µM unless noted) of 5.1% and a growth inhibition ([6]; at 50.0 µM unless noted) of -16.8%.
In the case of `CCOC(=O)C1CC2OC2CC1C(=O)OCC` (stereo unspecified), the growth inhibition ([1]; at 50.0 µM unless noted) is reported as 0.55%, the growth inhibition ([2]; at 50.0 µM unless noted) is reported as -36.9% and the growth inhibition ([3]; at 50.0 µM unless noted) is reported as -15.2%. It also gave a growth inhibition ([4]; at 50.0 µM unless noted) of 12.4%, a growth inhibition ([5]; at 50.0 µM unless noted) of -1.9% and a growth inhibition ([6]; at 50.0 µM unless noted) of -33.2%.
In the case of `O=C(Nc1ccc(Cl)cc1[N+](=O)[O-])Oc1ccc(C2CCCCC2)cc1`, the growth inhibition ([1]; at 50.0 µM unless noted) is reported as 98.2% (active), the growth inhibition ([2]; at 50.0 µM unless noted) is reported as 94.3% (active) and the growth inhibition ([3]; at 50.0 µM unless noted) is reported as 98% (active). The growth inhibition ([4]; at 50.0 µM unless noted) was 87% (active), the growth inhibition ([5]; at 50.0 µM unless noted) was 98% (active) and the growth inhibition ([6]; at 50.0 µM unless noted) was 97.5% (active).
With `O=C1c2ccccc2C(=O)N1C/C=C/CO` the growth inhibition ([1]; at 50.0 µM unless noted) was 11.5%, the growth inhibition ([2]; at 50.0 µM unless noted) was 8.75% and the growth inhibition ([3]; at 50.0 µM unless noted) was -1.45%. The growth inhibition ([4]; at 50.0 µM unless noted) was 7.6%, the growth inhibition ([5]; at 50.0 µM unless noted) was 0.95% and the growth inhibition ([6]; at 50.0 µM unless noted) was 1.15%.
`O=C(CCN1C(=O)c2ccccc2C1=O)Nc1c(I)cc(I)c(C(=O)O)c1I` gave a growth inhibition ([1]; at 50.0 µM unless noted) of -4.6%, a growth inhibition ([2]; at 50.0 µM unless noted) of -11.7% and a growth inhibition ([3]; at 50.0 µM unless noted) of -20.6%. The growth inhibition ([4]; at 50.0 µM unless noted) was -20.2%, the growth inhibition ([5]; at 50.0 µM unless noted) was 8.65% and the growth inhibition ([6]; at 50.0 µM unless noted) was 6.8%.
In the case of `CCCCC(NC(=O)c1ccc2ccccc2n1)C(=O)O` (stereo unspecified), the growth inhibition ([1]; at 50.0 µM unless noted) is reported as -0.35%, the growth inhibition ([2]; at 50.0 µM unless noted) is reported as 9% and the growth inhibition ([3]; at 50.0 µM unless noted) is reported as 1.5%. For the same compound, the growth inhibition ([4]; at 50.0 µM unless noted) was 7.35%, the growth inhibition ([5]; at 50.0 µM unless noted) was -8.7% and the growth inhibition ([6]; at 50.0 µM unless noted) was 20.2%.
`CC(=O)N(CCC(C)C)CCC(C)C` gave a growth inhibition ([1]; at 50.0 µM unless noted) of 17.9%, a growth inhibition ([2]; at 50.0 µM unless noted) of 2.3% and a growth inhibition ([3]; at 50.0 µM unless noted) of 5.5%. For the same compound, the growth inhibition ([4]; at 50.0 µM unless noted) was 14.3%, the growth inhibition ([5]; at 50.0 µM unless noted) was -8.05% and the growth inhibition ([6]; at 50.0 µM unless noted) was -11.2%.
With `O=C(OC1CCC/C=C\CCCC1)c1ccc(Cl)cc1` (stereo unspecified) the growth inhibition ([1]; at 50.0 µM unless noted) was 1.45%, the growth inhibition ([2]; at 50.0 µM unless noted) was -4.35% and the growth inhibition ([3]; at 50.0 µM unless noted) was -16.4%. It also gave a growth inhibition ([4]; at 50.0 µM unless noted) of -2.1%, a growth inhibition ([5]; at 50.0 µM unless noted) of -1.5% and a growth inhibition ([6]; at 50.0 µM unless noted) of 2.45%.
